About 50,000 (12%) of roughly 420,000 compounds were called active. Inconclusive results (about 26%) are left out. For the sample, actives were picked, then their nearest neighbours and some compounds at random. Unmarked numbers belong to inactive results. Calls come from the whole dose curve; as a rule, active = well fitted inhibition curve with a large enough effect; inconclusive = small, poorly fitted or top-dose-only effect; inactive = flat fitted curve, though single readings scatter.
% is set by controls: 0 for no effect and ±100 for the full control effect; potency is the fitted concentration of half-maximal effect.

This assay is described as follows: qHTS for Inhibitors of human tyrosyl-DNA phosphodiesterase 1 (TDP1): qHTS in cells in presence of CPT. Note: nearly all actives have a fitted effect of over 55% in size. The conditions noted are these: chicken DT40 Tdp1-/-;hTDP1 cells + 20 nM CPT, ATP luminescence, 48 h; series mostly up to 46.2 µM; activity change, negative = growth inhibition: at the top concentration. A digest of the protocol:
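Chicken DT40 Tdp1-/- cells complemented with human TDP1, 400 cells/well, exposed to compounds plus 20 nM camptothecin for at least 48 h at 37 C; viability read as ATP content by CellTiter-Glo luminescence.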
As to `COCc1ccc(C(=O)NC2CC(C)(C)Cc3c2cnn3-c2ccc(C)cc2)o1` (configuration not stated), the “activity change, negative = growth inhibition” value is -24.3%.
`O=C(Cc1ccccc1)n1nc(-c2ccccc2)nc1NCc1ccco1`: the Potency entry is “inactive”.
With `CC(C)Oc1ccc(C(=O)NC(C)(C)CO)cc1`, the “activity change, negative = growth inhibition” value is -10.2%.
As to `COc1cc2nc(SCC(=O)Nc3ccccc3F)n3nc(-c4ccccc4)nc3c2cc1OC`, the “activity change, negative = growth inhibition” value is 2.55%.
In the case of `COc1ccc(N(Cc2cc3cc(OC)ccc3[nH]c2=O)S(C)(=O)=O)cc1`, the “activity change, negative = growth inhibition” value was -13.5%.
With `COc1ccc(CNC(=O)Cn2nnc(-c3ccc(S(C)(=O)=O)cc3)n2)cc1`, the “activity change, negative = growth inhibition” value was 1.87%.
Still for that read-out and setting: for `CCc1nn(CC(=O)N2CCN(c3cccc(C(F)(F)F)c3)CC2)c(=O)c2cc3occc3n12` the value was -19.3%; for `COc1ccc(/C=N/NS(=O)(=O)c2ccc(NC(C)=O)cc2)cc1`, -22.2%; for `O=C1NC(c2ccccc2)Oc2ccccc21` (configuration not stated), -11.4%.
On the same count and under the same terms, for `O=C(COC(=O)C12CC3CC(CC(O)(C3)C1)C2)NC12CC3CC(CC(C3)C1)C2` the value was -0.57%; for `CN(C)C(CNC(=O)Cc1ccc([N+](=O)[O-])cc1)c1ccccc1` (configuration not stated), -2.26%; for `O=C(NCCc1c[nH]c2ccc(Cl)cc12)c1ccc([N+](=O)[O-])cc1`, -0.327%.
Turning to `Oc1ccc(N=Cc2sc3ccccc3c2Cl)cc1`, the Potency is 13 µM (active).
As to `O=C(NCCc1cccc(F)c1)C1CCCN(c2nc3ccccc3s2)C1` (configuration not stated), the Potency was 18.4 µM (active).
`COc1c(C=O)c(CCN(C)C(=O)c2ccc(F)cc2)cc2c1OCO2`: the “activity change, negative = growth inhibition” value is 1.5%.
Same read-out and setting: in the case of `Cc1ccc(S(=O)(=O)c2c[nH]c3ccc(Cl)cc3c2=O)cc1` it was 29.4%.
With `CS(=O)(=O)N(Cc1ccccc1Cl)c1ccc(C(=O)NCc2cccnc2)cc1`, the Potency is 23.1 µM (active).
With `O=C(CSc1nnnn1-c1ccccc1)NCc1ccco1`, the “activity change, negative = growth inhibition” value is -15.8%.
On the same count and under the same terms, for `Cc1ccc2oc(=O)c3cnn(CC(=O)N4CCN(c5ccccn5)CC4)c3c2c1` the value was -12.3%.
As to `O=C(C=CC(=O)Nc1ccc(F)cc1F)Nc1ccc(F)cc1F`, the “activity change, negative = growth inhibition” value was 4.15%.
`COc1ccc(-c2cc(NC(C)=O)c3ncc(-c4cc(OC)c(OC)c(OC)c4)n3c2)cn1`: the Potency was 2.59 µM (active).
On to `COc1ccc(CCNC(=O)COC(=O)c2cc(=O)c3ccccc3o2)cc1`, for which the “activity change, negative = growth inhibition” value is 2.28%.
On the same count and under the same terms, for `COc1cc(NC(=O)c2ccc(CNc3c(N4CCCC4)c(=O)c3=O)cc2)cc(OC)c1OC` the value was 1.21%; for `C=CCOC(=O)C1=C[C@@H](c2ccccc2)C[C@@H](OCc2ccc(CO)cc2)O1`, -18.7%; for `COc1ccc(-c2c(C#N)cnc(C)c2C)c(O)c1OC`, 19.2%.
The same measure, in the same setting: for `COc1ccc(C)cc1NC(=O)CCCN1C(=O)NC(C)(C)C1=O` the value was -10.6%.
Same read-out and setting: for `COc1ccc(N2CCN(C3=NS(=O)(=O)C(c4cccc(Br)c4)=C3C)CC2)cc1` the value was -29.2%; for `CC(C)(O)CCC(O)[C@@](C)(O)C1CC[C@]2(O)C3=CC(=O)C4CC(O)C(O)C[C@]4(C)C3CC[C@]12C` (some centres not stated), 13.7%.
On to `O=C(Nc1cccc(C(F)(F)F)c1)c1ccc(N2CCNCC2)c([N+](=O)[O-])c1`, for which the Potency is 14.6 µM (active).
For `CNC(=S)N1CCN(c2ccccn2)CC1`, the “activity change, negative = growth inhibition” value was -0.34%.
In the case of `COc1ccccc1Cc1c(-c2ccc(Cl)cc2)nc2c3ccccc3ccn12`, the Potency is 25.9 µM (active).
Consider `O=C1NC(c2ccccc2)=NC1(Nc1ccccn1)C(F)(F)F` (configuration not stated), for which the “activity change, negative = growth inhibition” value is 16%.
Consider `C=CCOc1ccccc1CNn1c(C)n[nH]c1=S`, for which the “activity change, negative = growth inhibition” value is -15.9%.
For `O=C(COc1ccccc1F)NC1CC1`, the “activity change, negative = growth inhibition” value is -4.51%.
`Nc1nc(N)c(N=O)c(N)n1`: the “activity change, negative = growth inhibition” value was -0.158%.
As for `Cc1noc(C)c1S(=O)(=O)N(C)Cc1ccccc1`, the “activity change, negative = growth inhibition” value was -6.12%.
In the case of `COc1ccc(N2C(=O)CS(=O)(=O)C23C(=O)N(Cc2ccc(C)cc2)c2ccccc23)cc1Cl` (configuration not stated), the “activity change, negative = growth inhibition” value is -25%.
`Cc1noc2ncnc(NCc3ccccc3Cl)c12`: the Potency is 18.4 µM (active).
The same measure, in the same setting: in the case of `CCn1cc(CCC(=O)NCc2ccc(F)cc2)c2ccccc21` it was 16.4 µM (active).
With `CN(Cc1ccccc1)C(=O)COc1ccccc1`, the “activity change, negative = growth inhibition” value is -19.8%.
On the same count and under the same terms, in the case of `Cc1cc(N2C(=O)C(=O)/C(=C(/O)c3ccccc3)C2c2cccc(Br)c2)no1` (configuration not stated) it was -28.5%; in that of `O=c1c(/C=N/O)coc2ccc(Cl)cc12`, 14.6%.
Same read-out and setting: for `O=C(NCCCNC(=O)NC1CCCCC1)NC1CCCCC1` the value was -19.5%; for `COc1ccc(C2CC(c3cccs3)=NN2C(=O)COC(=O)c2cc3ccccc3cc2O)cc1OC` (configuration not stated), -18%; for `Cc1nn(Cc2ccc(F)cc2)c(C)c1NC(=O)c1cccnc1Cl`, 5.99%.
The same measure, in the same setting: for `COn1c(-c2ccc(Cl)cc2Cl)nc2ncccc21` the value was -23.2%; for `COc1ccc(C(=O)CSc2nc(C)cc(C)n2)cc1[N+](=O)[O-]`, 2.44%.

The record behind these values is PubChem BioAssay AID686979 (National Center for Advancing Translational Sciences (NCATS), 2013).
